# Assay results as given in PubChem BioAssay (Tox21).
# Unmarked numbers belong to inactive results. Records with an inconclusive call do not appear. A call without a number means that no potency is given here. Active and inactive are the calls of the source. Unless noted, calls come from the whole dose curve.
# Experiments:
# [1] = molecular target: Androgen receptor (Homo sapiens) (UniProt P10275); test: qHTS assay to identify small molecule agonists of the androgen receptor (AR) signaling pathway in the presence of an antagonist (AID 1259381); note: nearly all actives have a fitted effect of over 15% in size; note: potency is the fitted concentration of half-maximal effect
# In short: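 Plated MDA-kb2 cells (3,000/well) were pre-incubated 5hr, given nilutamide (3.0uM final) or buffer, then dosed with compounds in DMSO at 15 concentrations. Luciferase activity was quantified by luminescence after 16hr at 37C.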
# [2] = qHTS assay to identify small molecule antagonists of the sonic hedgehog signaling (Shh) pathway (AID 1259369); note: nearly all actives have a fitted effect of over 45% in size; note: potency is the fitted concentration of half-maximal effect
# In short: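 Read-out is luminescence from a firefly luciferase gene controlled by the Gli1 response element, in 3T3Gli1-Luc cells pre-incubated 4hr then exposed to compounds and conditioned medium for 24hr.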
# [3] = molecular target: Estrogen receptor beta (Homo sapiens) (UniProt Q92731); test: qHTS assay to identify small molecule agonists of the estrogen receptor beta (ER-beta) signaling pathway (AID 1259377; active = well fitted activation curve with a large enough effect in the signal ratio in the repeat runs, not every such curve was filed as active; the % refers to the signal ratio; note: potency is the fitted concentration of half-maximal effect)
# In short: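 Read-out: beta-lactamase FRET fluorescence. Cell line: ER-beta-UAS-bla HEK293T in 2% charcoal-stripped FBS. Exposure: 16 hr at 37C. Substrate step: 2 h at room temperature.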
# [4] = qHTS assay to identify small molecule agonists of the androgen receptor (AR) signaling pathway in the presence of an antagonist - cell viability counter screen (AID 1259379; active = well fitted curve in the direction sought with a large enough effect in the repeat runs; an effect the other way counts as inactive or inconclusive; note: nearly all actives have a fitted effect of over 25% in size; note: potency is the fitted concentration of half-maximal effect;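 for activity change, negative = cytotoxicity: MDA-kb2 human breast cancer cells carrying an MMTV luciferase reporter; series mostly up to about 92 µM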)
# In short: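 Each compound was tested at 15 concentrations on MDA-kb2 cells in the presence of 3.0uM nilutamide. Viability was measured by CellTiter-Fluor fluorescence after a 16 hr incubation at 37C in a CO2-free atmosphere.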
# [5] = qHTS assay to identify small molecule agonists of the estrogen receptor beta (ER-beta) signaling pathway - cell viability counter screen (AID 1259380; active = well fitted curve in the direction sought with a large enough effect in the repeat runs; an effect the other way counts as inactive or inconclusive; note: nearly all actives have a fitted effect of over 30% in size; note: potency is the fitted concentration of half-maximal effect)
# In short: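 Compounds dissolved in DMSO were pin-transferred onto ER-beta-UAS-bla HEK293T cells that had settled 6 hr, and exposure ran 16 hr at 37C. Following the reporter read, CellTiter-Glo luminescence after 30 min at room temperature indicated cytotoxicity.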
# [6] = qHTS assay to identify small molecule antagonists of the estrogen receptor beta (ER-beta) signaling pathway - cell viability counter screen (AID 1259382; active = well fitted curve in the direction sought with a large enough effect in the repeat runs; an effect the other way counts as inactive or inconclusive; note: nearly all actives have a fitted effect of over 55% in size; note: potency is the fitted concentration of half-maximal effect; for activity change, negative = cytotoxicity: series mostly up to about 92 µM)
# In short: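 CellTiter-Glo ATP luminescence measured after the LiveBLAzer read in the same wells; ER-beta-UAS-bla HEK293T cells, 16 hr compound treatment with 1nM 17-beta-estradiol agonist at 37C, 5% CO2.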
# [7] = molecular target: Estrogen receptor (Homo sapiens) (UniProt P03372); test: qHTS assay to identify small molecule agonists of the estrogen receptor alpha (ER-alpha) signaling pathway in the presence of an antagonist (AID 1259383); note: nearly all actives have a fitted effect of over 15% in size; note: potency is the fitted concentration of half-maximal effect; for activation: top concentration of the series differs between compounds
# In short: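 Luminescent ERE-luciferase reporter, VM7Luc4E2 cells (endogenous ER-alpha); 10.0nM ICI-182,780 final; 15-point compound titration; 22hr at 37C; ONE-Glo, 30min RT.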
# [8] = qHTS assay to identify small molecule agonists or antagonists of the thyroid stimulating hormone receptor (TSHR) signaling pathway - wild type cell line counter screen (AID 1259384)
# In short: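 Wild-type HEK293 cells were plated 18 h at 37 C/5% CO2, pin-dosed with compound plus Ro20-1724 medium, held 30 min at room temperature, then given cAMP-d2 and anti-cAMP-cryptate; fluorescence was read after 1 h. Fifteen concentrations, triplicate.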
# [9] = molecular target: Thyrotropin receptor (Homo sapiens) (UniProt P16473); test: qHTS assay to identify small molecule antagonists of the thyroid stimulating hormone receptor (TSHR) signaling pathway (AID 1259385); note: nearly all actives have a fitted effect of over 20% in size
# In short: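 TSHR-HEK293 cells were plated and held 18 h at 37C/5% CO2, then given compound plus Ro20-1724 and stimulated with TSH at 1.5 ng/mL final. After 30 min at room temperature, cAMP was detected with cAMP-d2/anti-cAMP-cryptate (1 h) by fluorescence.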
# [10] = molecular target: Estrogen receptor beta (Homo sapiens) (UniProt Q92731); test: qHTS assay to identify small molecule antagonists of the estrogen receptor beta (ER-beta) signaling pathway (AID 1259378; active = well fitted inhibition curve with a large enough effect in the signal ratio in the repeat runs, not every such curve was filed as active; the % refers to the signal ratio)
# In short: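 ER-beta-UAS-bla HEK293T (GripTite) cells in 2% charcoal-stripped FBS medium were preincubated 6 hr at 37C, dosed with compound, then stimulated with 1 nM E2 (final) for 16 hr; beta-lactamase reporter read by B/G FRET fluorescence after 2 hr substrate loading.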
# Estrogen receptor (Homo sapiens), sequence (P03372 whole entry, looked up): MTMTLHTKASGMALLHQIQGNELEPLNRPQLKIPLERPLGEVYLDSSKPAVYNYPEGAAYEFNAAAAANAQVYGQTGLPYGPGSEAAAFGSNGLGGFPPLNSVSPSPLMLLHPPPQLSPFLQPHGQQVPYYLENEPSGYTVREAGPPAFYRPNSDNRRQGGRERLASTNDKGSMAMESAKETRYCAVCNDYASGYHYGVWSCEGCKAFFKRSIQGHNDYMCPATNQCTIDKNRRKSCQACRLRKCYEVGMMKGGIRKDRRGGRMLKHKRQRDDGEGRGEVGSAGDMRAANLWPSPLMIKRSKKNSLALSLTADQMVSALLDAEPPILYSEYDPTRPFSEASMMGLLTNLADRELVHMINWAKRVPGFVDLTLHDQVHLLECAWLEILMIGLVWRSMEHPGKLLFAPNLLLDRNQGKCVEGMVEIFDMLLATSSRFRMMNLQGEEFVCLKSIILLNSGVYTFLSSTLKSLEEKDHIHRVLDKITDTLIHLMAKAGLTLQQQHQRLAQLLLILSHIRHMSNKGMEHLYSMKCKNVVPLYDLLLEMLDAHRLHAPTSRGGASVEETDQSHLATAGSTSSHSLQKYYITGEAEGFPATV
# Thyrotropin receptor (Homo sapiens), sequence (P16473 whole entry, looked up): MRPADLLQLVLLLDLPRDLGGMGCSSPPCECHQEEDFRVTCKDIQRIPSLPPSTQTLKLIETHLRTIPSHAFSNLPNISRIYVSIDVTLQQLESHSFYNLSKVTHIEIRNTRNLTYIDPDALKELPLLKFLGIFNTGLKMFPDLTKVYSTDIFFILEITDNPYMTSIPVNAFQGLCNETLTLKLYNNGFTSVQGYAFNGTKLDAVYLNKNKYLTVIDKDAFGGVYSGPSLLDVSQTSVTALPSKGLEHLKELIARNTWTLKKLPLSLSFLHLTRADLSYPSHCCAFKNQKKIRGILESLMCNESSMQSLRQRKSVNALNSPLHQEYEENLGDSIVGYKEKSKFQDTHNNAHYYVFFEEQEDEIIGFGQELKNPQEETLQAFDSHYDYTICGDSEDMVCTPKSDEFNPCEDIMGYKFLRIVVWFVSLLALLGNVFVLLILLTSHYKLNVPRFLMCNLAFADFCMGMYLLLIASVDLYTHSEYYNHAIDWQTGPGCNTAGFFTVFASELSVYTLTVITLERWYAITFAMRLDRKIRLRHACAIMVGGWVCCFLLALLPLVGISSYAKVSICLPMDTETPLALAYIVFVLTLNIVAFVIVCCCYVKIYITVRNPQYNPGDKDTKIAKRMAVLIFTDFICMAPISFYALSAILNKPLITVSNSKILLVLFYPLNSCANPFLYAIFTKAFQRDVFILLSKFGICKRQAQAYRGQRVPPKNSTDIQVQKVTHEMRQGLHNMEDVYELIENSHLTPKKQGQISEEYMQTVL
# Androgen receptor (Homo sapiens), sequence (P10275 whole entry, looked up): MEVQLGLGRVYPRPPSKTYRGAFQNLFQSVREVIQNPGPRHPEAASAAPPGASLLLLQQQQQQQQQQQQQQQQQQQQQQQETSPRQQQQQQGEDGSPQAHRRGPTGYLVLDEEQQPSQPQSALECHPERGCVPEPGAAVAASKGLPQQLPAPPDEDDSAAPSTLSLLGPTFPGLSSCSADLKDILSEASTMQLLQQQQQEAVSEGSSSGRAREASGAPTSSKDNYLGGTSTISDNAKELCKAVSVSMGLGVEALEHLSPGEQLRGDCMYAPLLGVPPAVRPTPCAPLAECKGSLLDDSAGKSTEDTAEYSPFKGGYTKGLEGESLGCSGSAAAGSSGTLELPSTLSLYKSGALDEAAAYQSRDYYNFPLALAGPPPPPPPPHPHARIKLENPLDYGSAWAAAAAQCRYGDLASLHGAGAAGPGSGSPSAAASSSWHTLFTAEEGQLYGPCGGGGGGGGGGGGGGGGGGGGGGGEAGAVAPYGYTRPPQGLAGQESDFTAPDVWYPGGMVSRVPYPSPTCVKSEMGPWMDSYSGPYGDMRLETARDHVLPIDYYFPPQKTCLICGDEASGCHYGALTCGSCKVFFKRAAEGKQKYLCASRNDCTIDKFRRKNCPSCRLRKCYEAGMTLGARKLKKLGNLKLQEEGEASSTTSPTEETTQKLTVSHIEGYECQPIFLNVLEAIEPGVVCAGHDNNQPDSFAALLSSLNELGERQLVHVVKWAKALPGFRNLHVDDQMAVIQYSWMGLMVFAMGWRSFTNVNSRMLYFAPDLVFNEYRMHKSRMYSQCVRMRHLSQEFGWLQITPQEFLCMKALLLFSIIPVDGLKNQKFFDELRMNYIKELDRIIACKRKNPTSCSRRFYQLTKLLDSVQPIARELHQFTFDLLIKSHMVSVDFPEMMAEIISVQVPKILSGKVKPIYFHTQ
# Estrogen receptor beta (Homo sapiens), sequence (Q92731 whole entry, looked up): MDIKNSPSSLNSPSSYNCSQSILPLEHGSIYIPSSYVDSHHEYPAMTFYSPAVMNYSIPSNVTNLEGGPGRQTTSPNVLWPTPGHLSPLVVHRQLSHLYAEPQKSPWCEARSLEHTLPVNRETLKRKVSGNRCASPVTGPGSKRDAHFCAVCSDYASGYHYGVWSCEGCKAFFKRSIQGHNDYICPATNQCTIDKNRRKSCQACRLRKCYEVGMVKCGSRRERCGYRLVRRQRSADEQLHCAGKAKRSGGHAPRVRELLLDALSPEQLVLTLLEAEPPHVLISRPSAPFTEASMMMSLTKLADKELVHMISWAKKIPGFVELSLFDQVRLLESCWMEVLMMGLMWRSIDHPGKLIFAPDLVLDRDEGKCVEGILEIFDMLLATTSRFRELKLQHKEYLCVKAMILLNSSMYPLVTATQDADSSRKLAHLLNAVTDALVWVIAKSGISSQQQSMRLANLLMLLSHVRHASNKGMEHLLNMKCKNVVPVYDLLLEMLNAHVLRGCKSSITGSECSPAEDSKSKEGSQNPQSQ
compound,measurement,setting,value
O=C(CCCCCCCCC#CI)Oc1ccccc1,Potency,[1],inactive
CCCC(=O)O[C@]1(C(=O)COC(=O)CC)CC[C@H]2[C@@H]3CCC4=CC(=O)CC[C@]4(C)[C@H]3[C@@H](O)C[C@@]21C,Potency,[1],0.184 µM (active)
C=CCCCCCCCCCCCCCCCC,"activity change, negative = inhibition",[2],12.7% [at 8.39 µM]
same,activation,[3],-1.08% [at 8.39 µM]
same,"activity change, negative = cytotoxicity",[4],0.762% [at 8.39 µM]
same,"activity change, negative = cytotoxicity",[5],5.49% [at 8.39 µM]
same,"activity change, negative = cytotoxicity",[6],-0.694% [at 8.39 µM]
same,activation,[7],-0.131% [at 8.39 µM]
same,cAMP activity change,[8],-0.74% [at 8.39 µM]
same,"activity change, negative = inhibition",[9],-0.238% [at 8.39 µM]
O=S1OCCO1,Potency,[2],inactive
same,Potency,[3],inactive
same,Potency,[4],inactive
same,Potency,[5],inactive
same,Potency,[6],inactive
same,Potency,[7],inactive
same,outcome,[8],inactive
same,Potency,[9],inactive
CC(C)(C)C(=O)C(Oc1ccc(Cl)cc1)n1ccnc1 (stereo not given),Potency,[2],inactive
same,Potency,[3],inactive
same,Potency,[4],inactive
same,Potency,[5],1.19 µM (active)
same,Potency,[6],inactive
same,Potency,[7],inactive
same,outcome,[8],inactive
same,Potency,[9],inactive
CCC(Cc1ccccc1)(C(=O)c1ccc(N2CCOCC2)cc1)N(C)C (stereo not given),Potency,[2],19.3 µM (active)
same,Potency,[3],inactive
same,Potency,[10],inactive
same,Potency,[6],inactive
same,Potency,[7],inactive
same,outcome,[8],inactive
same,Potency,[9],inactive
NC(=O)N(O)[C@@H]1COc2cc(OCc3ccccc3)ccc21,Potency,[2],inactive
same,Potency,[3],inactive
same,Potency,[5],inactive
same,Potency,[6],inactive
same,Potency,[7],inactive
same,outcome,[8],inactive
same,Potency,[9],inactive
CC(Cl)C(Cl)Cl (stereo not given),Potency,[2],inactive
same,Potency,[3],inactive
same,Potency,[4],inactive
same,Potency,[5],inactive
same,Potency,[6],inactive
same,Potency,[7],inactive
same,outcome,[8],inactive
same,Potency,[9],inactive
CCOCCn1c(C2CCN(CCc3ccc(C(C)(C)C(=O)O)cc3)CC2)nc2ccccc21,Potency,[2],inactive
same,Potency,[3],inactive
same,Potency,[4],inactive
same,Potency,[5],inactive
same,Potency,[6],inactive
same,Potency,[7],inactive
same,outcome,[8],inactive
same,Potency,[9],inactive
CCCOC(=O)c1ccc(N)cc1,Potency,[2],inactive
same,Potency,[3],inactive
same,Potency,[10],inactive
same,Potency,[5],inactive
same,Potency,[6],inactive
same,Potency,[7],inactive
same,outcome,[8],inactive
same,Potency,[9],inactive
CC(C)CCCCCOC(=O)CCCCC(=O)OCCCCCC(C)C,Potency,[2],inactive
same,Potency,[3],inactive
same,Potency,[10],inactive
same,Potency,[5],inactive
same,Potency,[6],inactive
same,outcome,[8],inactive
same,Potency,[9],inactive
CC(C)c1nnc2ccc(-c3ocnc3-c3cc(F)ccc3F)cn12,Potency,[2],1.09 µM (active)
same,Potency,[3],inactive
same,Potency,[4],inactive
same,Potency,[5],inactive
same,Potency,[6],inactive
same,Potency,[7],inactive
same,outcome,[8],inactive
same,Potency,[9],inactive
CCC(C(=O)OCCN(CC)CC)c1ccccc1 (stereo not given),Potency,[2],inactive
same,Potency,[3],inactive
same,Potency,[4],inactive
same,Potency,[5],inactive
same,Potency,[6],inactive
same,Potency,[7],inactive
same,outcome,[8],inactive
same,Potency,[9],inactive
CC(=O)[C@H]1CC[C@H]2[C@@H]3C=CC4=CC(=O)CC[C@@]4(C)[C@@H]3CC[C@]12C,Potency,[2],11.9 µM (active)
same,Potency,[3],inactive
same,Potency,[4],inactive
same,Potency,[5],inactive
same,Potency,[6],inactive
same,Potency,[7],inactive
same,outcome,[8],inactive
same,Potency,[9],inactive
CN(C(=O)C(Cl)Cl)c1ccc(OC(=O)c2ccco2)cc1,Potency,[2],inactive
same,Potency,[3],inactive
same,Potency,[4],inactive
same,Potency,[5],inactive
same,Potency,[6],inactive
same,outcome,[8],inactive
same,Potency,[9],inactive
Cn1c(=O)c2c(ncn2CC(=O)O)n(C)c1=O,Potency,[2],inactive
same,Potency,[3],inactive
same,Potency,[10],inactive
same,Potency,[6],inactive
same,Potency,[7],inactive
same,outcome,[8],inactive
same,Potency,[9],inactive
CSc1ccc(Oc2ccc(S(N)(=O)=O)cc2CN(C)C)cc1C,Potency,[2],5.45 µM (active)
same,Potency,[3],inactive
same,Potency,[4],inactive
same,Potency,[5],38.6 µM (active)
same,Potency,[6],27.3 µM (active)
same,Potency,[7],inactive
same,outcome,[8],inactive
[O]=[Bi],Potency,[2],1.67 µM (active)
same,activation,[3],4.87% [at 8.39 µM]
same,"activity change, negative = cytotoxicity",[4],2.01% [at 8.39 µM]
same,"activity change, negative = cytotoxicity",[5],4.86% [at 8.39 µM]
same,"activity change, negative = cytotoxicity",[6],-2.24% [at 8.39 µM]
same,activation,[7],0.802% [at 8.39 µM]
CC(C)=CC=O,Potency,[2],inactive
same,Potency,[3],inactive
same,Potency,[4],inactive
same,Potency,[5],inactive
same,Potency,[6],inactive
same,Potency,[7],inactive
CCOc1cc(N)c(Cl)cc1C(=O)NCC1CN(Cc2ccc(F)cc2)CCO1 (stereo not given),Potency,[2],inactive
same,Potency,[3],inactive
same,Potency,[4],inactive
same,Potency,[5],2.37 µM (active)
same,Potency,[6],inactive
same,Potency,[7],inactive
same,outcome,[8],inactive
same,Potency,[9],inactive
COCCOC,Potency,[2],4.13 µM (active)
same,Potency,[3],inactive
same,Potency,[10],inactive
same,Potency,[6],inactive
same,outcome,[8],inactive
same,Potency,[9],inactive
CC(=O)Oc1ccc2c(c1)CC[C@@H]1[C@@H]2CC[C@]2(C)[C@@H](O)CC[C@@H]12,Potency,[2],1.19 µM (active)
same,Potency,[3],0.0008 µM (active)
same,Potency,[4],inactive
same,Potency,[5],inactive
same,Potency,[6],inactive
same,outcome,[8],inactive
same,Potency,[9],inactive
CCc1nn(CCCN2CCN(c3cccc(Cl)c3)CC2)c(=O)n1CCOc1ccccc1,Potency,[2],15 µM (active)
same,Potency,[3],inactive
same,Potency,[4],29.8 µM (active)
same,Potency,[7],inactive
same,outcome,[8],inactive
CCOC(=O)CC(=O)C(=O)OCC,Potency,[2],inactive
same,Potency,[3],inactive
same,Potency,[5],8.63 µM (active)
same,Potency,[1],1.54 µM (active)
same,Potency,[7],inactive
same,outcome,[8],inactive
same,Potency,[9],inactive
COC(=O)Nc1nc2ccc(C(=O)c3cccs3)cc2[nH]1,Potency,[2],0.335 µM (active)
same,Potency,[3],inactive
same,Potency,[4],inactive
same,Potency,[5],inactive
same,Potency,[6],inactive
same,outcome,[8],inactive
same,Potency,[9],inactive
Cc1nc2ccccc2s1,Potency,[2],inactive
same,Potency,[3],inactive
same,Potency,[5],inactive
same,Potency,[6],inactive
same,Potency,[7],inactive
same,outcome,[8],inactive
same,Potency,[9],inactive
CCn1cc(C(=O)O)c(=O)c2cc(F)c(N3CCNCC3)nc21,Potency,[2],inactive
same,Potency,[3],inactive
same,Potency,[4],inactive
same,Potency,[5],inactive
same,Potency,[6],inactive
same,Potency,[7],inactive
same,outcome,[8],inactive
same,Potency,[9],inactive
CCC(=O)Oc1ccc(/C(CC)=C(\CC)c2ccc(OC(=O)CC)cc2)cc1,Potency,[2],24.3 µM (active)
same,Potency,[3],0.0017 µM (active)
same,Potency,[4],inactive
same,Potency,[6],inactive
same,Potency,[7],0.0054 µM (active)
same,outcome,[8],inactive
same,Potency,[9],inactive
